105 compounds from PubChem BioAssay AID624202 (National Center for Advancing Translational Sciences (NCATS), 2012) can be followed below.

Out of some 380,000 compounds screened, about 4,000 (1.1%) were called active. Roughly 3% stayed inconclusive and do not appear here. Calls follow the shape of the dose curve; as a rule, active = well fitted activation curve with a large enough effect; inconclusive = small, poorly fitted or top-dose-only effect; inactive = no such curve, though single readings can be large or run the other way. The entries come from a sample that favours actives as a whole. Entries that show only a call come without a potency.
Potency is read from the fitted curve at half-maximal effect.

The assay can be described thus: qHTS Assay to Identify Small Molecule Activators of BRCA1 Expression. Also: nearly all actives have a fitted effect of over 80% in size. Particulars: MCF7-BRCA1-FFLuc reporter, luminescence, 48 h; series mostly up to 46.1 µM. Put shortly:
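Activators of BRCA1 expression were detected as increased firefly luciferase luminescence in engineered MCF7 cells after 48 h compound incubation. Signals were scaled to genistein 10 microM as full activation.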
`O=C(Nc1cccnc1Cl)c1cc(-c2ccccc2O)on1`: the Potency was 8.91 µM (active).

Consider `COc1ccccc1CNS(=O)(=O)c1cc(C(=O)NCc2ccccn2)c(Cl)cc1Cl`, for which the Potency entry was “inactive”.

As for `O=C(Nc1ccccc1)c1ccc(NC(=O)c2cccs2)cc1`, the Potency was 7.94 µM (active). The value for `C/C(=N\NC(=S)Nc1ccc(C)cc1)c1cc2ccccc2o1` was “inactive”. Next, `O=C(COc1ccccc1F)OCc1cc(=O)n2nc(C3CCCCC3)sc2n1`: “inactive”; `CCCN1CN=C(NS(=O)(=O)c2ccc(NC(C)=O)cc2)NC1`: “inactive”. The value for `CCc1ccc2nc(Nc3ncc(C(C)=O)c(C)n3)nc(C)c2c1` was “inactive”; that for `COc1cccc(CNC(=O)c2ccc3c(Cl)c4c(nc3c2)CCCC4)c1` was “inactive”; that for `Cn1c(SCc2c(F)cccc2Cl)nnc1-c1cnccn1` was 2.51 µM (active).

On to `C/C(N)=C(/C#N)C(=O)COC(=O)c1cc(-c2cccc(Br)c2)nc2ccccc12`, for which the Potency result is “inactive”. In the case of `OC(CBr)CN1CCCCC1` (stereo not given), the Potency result was “inactive”. The value for `CC(=O)c1ccc(NC(=O)c2nc3nc(C)cc(C(F)F)n3n2)cc1` was “inactive”; that for `COc1ccc(N2C(=O)CSC23C(=O)N(Cc2cccc(F)c2)c2ccccc23)cc1Cl` (stereo not given) was “inactive”. Take `Cn1c(=O)cc(OCC(=O)N2CCN(c3ccccc3)CC2)c2ccccc21`: the Potency entry was “inactive”. `CC(=O)c1cc(-c2ccccc2)n(CCC(=O)NC2CCCCCC2)c1C`: the Potency result was “inactive”. Next, `COc1ccc(-c2cc(-c3ccccc3)nc3c2COc2ccc(Cl)cc2-3)cc1`: “inactive”; `CCOc1ccc(N(C)S(=O)(=O)c2cc(-c3cnc(C)o3)ccc2OC)cc1`: “inactive”; `Cc1cc(C)nc(NC(=O)Nc2ccccc2C(F)(F)F)n1`: “inactive”. On to `CCn1cc(C(=O)N2CCN(c3cc(C)ccc3C)CC2)c(=O)c2cc(S(=O)(=O)N(C)C3CCCCC3)ccc21`, for which the Potency result was “inactive”.

With `Cc1ccc(O)c(NC(=O)c2cc(-c3ccco3)on2)c1`, the Potency was 5.62 µM (active). `CC(=O)Nc1ccc(C=Cc2ccc([N+](=O)[O-])cc2)cc1`: the Potency is 1.78 µM (active). The value for `COc1ccc(Cl)cc1S(=O)(=O)Nc1cccc(C(=O)O)c1` was “inactive”. The value for `CN(C)S(=O)(=O)c1cc(C(=O)Nc2ccn(C)n2)c(Cl)cc1Cl` was “inactive”; that for `CC(=O)c1cc2c(cc1N)OCO2` was “inactive”; that for `CCOc1cc(C2c3c(-c4ccc(Br)cc4)n[nH]c3C(=O)N2c2ccc(Cl)cc2)ccc1O` (stereo not given) was “inactive”. Next, `CCN(CC(=O)NCCc1ccccc1)S(=O)(=O)c1ccc(C)cc1`: “inactive”. For `CCN1CCN(c2ccc(/C=C/c3ccnc4ccccc34)cc2)CC1`, the Potency result is “inactive”. Next, `O=C(Cn1c(=O)n(Cc2cccs2)c(=O)c2cccnc21)Nc1ccc(F)cc1`: “inactive”; `COc1ccc(CCNC(=O)CCc2c(C)nc3c(c(C)nn3-c3ccc(C)c(C)c3)c2C)c(OC)c1OC`: “inactive”. Regarding `O=C(c1ccc2c(c1)N(Cc1ccc(Cl)cc1)C(=O)c1ccccc1S2(=O)=O)N1CCCCC1`, the Potency entry was “inactive”. The value for `O=C(N/N=C/c1c[nH]c2ccccc12)c1ccccc1O` was 8.91 µM (active).

Take `CN(C(=O)CSc1nc2ccccc2n1Cc1ccccc1C#N)c1ccccc1`: the Potency result is “inactive”. With `CN1CCC[C@@H]1CCO[C@](C)(c1ccccc1)c1ccc(Cl)cc1`, the Potency entry was “inactive”. For the compound `O=C(Nc1ccc2nccnc2c1)c1ccco1`, the Potency is 10 µM (active).

`CN1CCN(S(=O)(=O)c2ccc(NC(=O)c3ccco3)cc2)CC1`: the Potency result is “inactive”. Next, `Nc1c(C(=O)Nc2ccc3c(c2)OCCO3)nnn1Cc1ccccc1`: 4.47 µM (active); `COc1ccccc1CNCc1ccc(C(=O)O)s1`: “inactive”. `CCn1c(CNC(=O)C23CC4CC(CC(C4)C2)C3)nnc1SCC(=O)Nc1ccc(OC)cc1`: the Potency entry is “inactive”. The value for `COc1cccc(CNCc2c(C(=O)O)n(Cc3ccc(C)cc3)c3cc(C)ccc23)c1OC` was “inactive”; that for `CCCCSc1nnc(-c2ccc(C)cc2)o1` was 1.78 µM (active); that for `Cc1noc(C)c1CSCC(=O)Nc1nc2ccc(Oc3ccccc3)cc2s1` was “inactive”. The value for `Cc1ccc(/C=N/NC(=S)NC2CCCCC2)o1` was 4.47 µM (active). Take `COc1ccc(-n2c(C)nc3c(cnn3-c3ccc(F)cc3)c2=O)cc1`: the Potency entry is “inactive”. On to `O=C(CSc1ccccc1)Nc1ccc(NC(=O)c2ccco2)cc1`, for which the Potency was 11.2 µM (active).

As for `Cc1ccc(OCCSc2nc3ccc(NC(=O)COc4ccc(C)cc4)cc3s2)cc1`, the Potency entry was “inactive”.

Regarding `Cc1ccc(CCNC(=O)Cn2c(-c3cccs3)cc3cc(F)ccc32)cc1`, the Potency entry is “inactive”. The value for `Cc1[nH]c2ccccc2c1C(=O)C(=O)N(C)c1ccccc1` was “inactive”; that for `c1ccc(Cn2nnc3c(N4CCCCC4)ncnc32)cc1` was “inactive”; that for `COC(=O)c1ccc(CSc2nncn2N)cc1` was “inactive”. With `CC(=O)Cn1ncc(N2CCOCC2)c(Br)c1=O`, the Potency result is “inactive”. Next, `CCCCNC(=O)c1ccc2c(c1)NC(=O)C(C(C)C)N2` (stereo not given): “inactive”; `CCCOC1CCCN(C(=O)c2cc(COc3cncc(Cl)c3)on2)C1` (stereo not given): 5.62 µM (active); `CC(C)c1ccc(OCC(O)CN2CCN(c3ccccn3)CC2)cc1` (stereo not given): “inactive”. The value for `COc1ccc(CCNC(=O)C(=O)Nc2ccc3nc4n(c(=O)c3c2)CCCCC4)cc1OC` was “inactive”; that for `OC(COc1ccc2ccccc2c1)CN1CCOCC1` (stereo not given) was 11.2 µM (active). Consider `Cn1c(SCC(=O)N2CCCC2)nnc1-c1cccs1`, for which the Potency entry is “inactive”.

On to `COc1ccc(CNc2nc(-c3ccc(Cl)cc3)nn2C(=O)c2ccccc2)cc1`, for which the Potency entry is “inactive”. Next, `O=C(c1cnn(-c2ccc(F)cc2)c1-n1cccc1)N1CCN(c2ccc(F)cc2)CC1`: “inactive”; `Cc1cccc(NC(=O)CSc2nc3c(oc4ccccc43)c(=O)n2-c2ccc(F)cc2)c1`: “inactive”; `CC1=C(C(=O)OCC2CCCCC2)C(c2c(F)cccc2Cl)CC(=O)N1` (stereo not given): “inactive”. The value for `O=C(Nc1ccc2nc(SCCOc3ccccc3)sc2c1)c1ccco1` was “inactive”; that for `COc1cccc(CNC(=O)c2n[nH]c3ccccc23)c1` was 11.2 µM (active); that for `O=S(=O)(c1ccc(C2CCCCC2)cc1)N1CCN(c2ccc(Cl)c(Cl)c2)CC1` was “inactive”. As for `CN(C)C(CNC(=O)c1cc2ccccc2o1)c1ccccc1` (stereo not given), the Potency result is “inactive”. The value for `O=C(Cn1nc(CNc2ccc(Cl)cc2)[n+]2c1CCCCC2)c1ccc(Cl)cc1` was “inactive”; that for `CC(=O)c1cccc(NC(=O)Nc2ccc(C)cc2)c1` was 14.1 µM (active); that for `CCOc1ccc(CCNC(=O)CN(c2ccc(C)cc2)S(=O)(=O)N(C)C)cc1OCC` was “inactive”. As to `Nc1cc(N)nc(SCc2cccc(F)c2)n1`, the Potency is 12.6 µM (active). The value for `COc1cc2nc(SCC(=O)Nc3ccccc3F)n3nc(-c4ccccc4)nc3c2cc1OC` was “inactive”; that for `COc1ccc(CCn2cc3c(c2-c2ccc(Br)cc2)c(=O)n(C)c(=O)n3C)cc1OC` was “inactive”; that for `Cc1ccccc1-c1nc(CS(=O)(=O)CC(=O)Nc2cc(Cl)cc(Cl)c2)c(C)o1` was “inactive”.

For `Cc1ccsc1C(=O)NC1CCCCC1C` (stereo not given), the Potency result is “inactive”. The value for `O=C(CSc1nc2ccccc2c(=O)n1-c1ccccc1F)N1CCOCC1` was “inactive”. Next, `COc1cc(CN(C(=O)c2ccccc2Br)c2ccccn2)cc(OC)c1OC`: “inactive”. Regarding `CC(C)CNC(=S)NNC(=O)c1nn(C)cc1Cl`, the Potency entry is “inactive”. Next, `COc1ccccc1-c1sc2ccccc2c1-c1ccc(C(C)=O)cc1`: “inactive”. In the case of `COc1ccc(C(=O)OCC(=O)c2ccc(Cl)s2)c(OC)c1OC`, the Potency result was “inactive”.

`O=C(Nc1ccccc1C(=O)N1CCCCC1)c1ccco1`: the Potency result was “inactive”. The value for `O=C1CC(c2ccccc2)CC2=C1C(c1ccco1)n1nc(C(F)(F)F)nc1N2` (stereo not given) was “inactive”; that for `S=C(c1ccc(-c2ccccc2)o1)N1CCCCC1` was 3.98 µM (active). As to `Cc1ccc(-n2c(SCC(=O)N3CCC(C(=O)O)CC3)nc3ccccc3c2=O)cc1C`, the Potency was 4.47 µM (active). Take `CCOC(=O)c1ccc(NC(=O)CCn2cnnn2)cc1`: the Potency result is “inactive”. The value for `CC(=O)Nc1ccc(S(=O)(=O)N2CCN(c3ccccc3)CC2)cc1` was “inactive”.

For `COc1ccccc1CNC(=O)CCCn1c(=O)c2ccccc2n(CC(=O)Nc2ccc(C)cc2Cl)c1=O`, the Potency entry is “inactive”.

Regarding `CC(=O)N1CCc2cc(Br)cc(S(=O)(=O)CCC(=O)NCCc3ccc(Cl)cc3)c21`, the Potency result was “inactive”.

As for `COc1ccccc1C(=O)NCCC(=O)NC1=NCCS1`, the Potency entry was “inactive”. For `CCC1=Nc2cc(C(=O)NCC(C)c3ccccc3)ccc2Sc2ccc(C)cc21` (stereo not given), the Potency entry is “inactive”. Next, `O=C(Nc1ccc2nc(SCC(=O)N3CCc4ccccc43)sc2c1)c1ccccc1F`: “inactive”. Next, `Cc1sc2ncnc(N3CCC(C(=O)Nc4nc5ccc(Cl)cc5s4)CC3)c2c1C`: “inactive”. For `CN(C)Cc1c(O)ccc2c(=O)c(-c3ccccc3Cl)coc12`, the Potency entry was “inactive”. Next, `C/C(=C/c1ccccc1)C(=O)N1CCN(c2ccccc2)CC1`: “inactive”; `Cc1ccc2[nH]cc(CCCN3C(=O)c4ccccc4C3=O)c2c1`: “inactive”. Next, `CCc1cccc(NC(=O)CSc2nccn2C)c1`: 12.6 µM (active); `O=C(CNC(=O)c1ccco1)NNC(=O)c1ccc(Br)cc1`: “inactive”. For `Cc1ccccc1CCNC(=O)C1CCN(c2nc3ccccc3nc2C(F)(F)F)CC1`, the Potency entry was “inactive”. In the case of `CCOc1ccc(NC(=O)Nc2cc(C)on2)cc1`, the Potency was 7.94 µM (active). The value for `O=C(Nc1ccc2nc3n(c(=O)c2c1)CCCC3)c1ccc(Cl)nc1` was “inactive”; that for `O=C(CSc1ncc(S(=O)(=O)c2ccc(Br)cc2)c(=O)[nH]1)Nc1ccc2c(c1)OCCO2` was “inactive”; that for `Cc1cc(Cl)ccc1OCCCC(=O)NCc1ccccn1` was “inactive”. As to `Cc1ccccc1-c1nnn(CC(=O)c2ccc(S(=O)(=O)N3CCCC3)cc2)n1`, the Potency entry is “inactive”.

Take `Cc1cc(C)cc(-n2ccnc2SCC(=O)Nc2nc3ccccc3s2)c1`: the Potency entry is “inactive”. `Nc1nonc1C(=O)NCCc1ccccc1`: the Potency result was “inactive”. Consider `COc1ccc(CN(Cc2ccccc2)C(=O)c2ccc(O)cc2)cc1COc1ccc(NC(C)=O)cc1`, for which the Potency entry was “inactive”.

As to `Cn1ccc(NC(=O)Nc2ccc(Cl)cc2)n1`, the Potency was 7.08 µM (active).

For the compound `O=C(NC1CCCC1)c1cc(-c2ccccc2)on1`, the Potency result was “inactive”.
